Measurements from article PMC7862700, “An all-to-all approach to the identification of sequence-specific readers for epigenetic DNA modifications on cytosine”.

Key:
Experiment in all cases: DAPPL (digital affinity profiling via proximity ligation, sequencing); 10 mM Tris-HCl pH 7.5, 50 mM NaCl, 1 mM DTT, 4% glycerol, room temperature, 30 min; GST-TFs on glutathione beads, 16-mer random dsDNA library, 0.1% formaldehyde crosslink after washing; high values mean tight binding
Conditions in all cases: protein: recombinant; tags: N-terminal GST; dsDNA, one strand shown
ELK4 = target: T1, ELK4 (Homo sapiens, UniProt P28324-2 1-405)
T1 sequence: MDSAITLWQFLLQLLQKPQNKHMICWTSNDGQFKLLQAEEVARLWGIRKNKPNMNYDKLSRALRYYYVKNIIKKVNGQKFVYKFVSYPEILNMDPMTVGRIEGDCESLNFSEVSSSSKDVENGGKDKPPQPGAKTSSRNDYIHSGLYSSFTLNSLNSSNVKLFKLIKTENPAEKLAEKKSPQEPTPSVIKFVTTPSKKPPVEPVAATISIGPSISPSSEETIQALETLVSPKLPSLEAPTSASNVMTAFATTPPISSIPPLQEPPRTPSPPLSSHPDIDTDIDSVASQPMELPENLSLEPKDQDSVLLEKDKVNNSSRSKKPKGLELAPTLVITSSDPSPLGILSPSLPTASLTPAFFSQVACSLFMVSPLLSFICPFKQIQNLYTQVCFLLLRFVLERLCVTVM
Procedure, shortened: (§1)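 GST fusions of human transcription factors were expressed in yeast and captured with glutathione beads. Once given DNA barcodes and pooled alongside a tag-only sample, they were incubated for 30 min at room temperature with 200 nmole of a random double-stranded 16-mer DNA library in Tris/NaCl/DTT/glycerol buffer, then washed, crosslinked (0.1% formaldehyde), proximity-ligated, PCR-amplified and sequenced on an Illumina NextSeq500. The binding signal of each hexamer is its read frequency for a factor divided by its frequency for the tag-only sample.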

ELF3 = target: T2, ELF3 (Homo sapiens, UniProt P78545 1-371)
T2 sequence: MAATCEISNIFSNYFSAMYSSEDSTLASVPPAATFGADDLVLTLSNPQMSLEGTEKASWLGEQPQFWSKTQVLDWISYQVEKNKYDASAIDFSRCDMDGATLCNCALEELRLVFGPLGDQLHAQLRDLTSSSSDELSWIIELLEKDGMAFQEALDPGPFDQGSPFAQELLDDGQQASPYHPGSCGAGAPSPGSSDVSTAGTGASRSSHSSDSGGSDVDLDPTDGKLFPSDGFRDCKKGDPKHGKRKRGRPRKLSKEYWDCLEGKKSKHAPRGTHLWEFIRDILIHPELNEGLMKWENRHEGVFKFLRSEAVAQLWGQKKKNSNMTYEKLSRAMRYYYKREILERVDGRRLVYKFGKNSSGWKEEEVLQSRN
Procedure, shortened: as §1

ETV1 = ETV1 (Homo sapiens, UniProt P50549 1-477)
ETV1, sequence (P50549 whole entry): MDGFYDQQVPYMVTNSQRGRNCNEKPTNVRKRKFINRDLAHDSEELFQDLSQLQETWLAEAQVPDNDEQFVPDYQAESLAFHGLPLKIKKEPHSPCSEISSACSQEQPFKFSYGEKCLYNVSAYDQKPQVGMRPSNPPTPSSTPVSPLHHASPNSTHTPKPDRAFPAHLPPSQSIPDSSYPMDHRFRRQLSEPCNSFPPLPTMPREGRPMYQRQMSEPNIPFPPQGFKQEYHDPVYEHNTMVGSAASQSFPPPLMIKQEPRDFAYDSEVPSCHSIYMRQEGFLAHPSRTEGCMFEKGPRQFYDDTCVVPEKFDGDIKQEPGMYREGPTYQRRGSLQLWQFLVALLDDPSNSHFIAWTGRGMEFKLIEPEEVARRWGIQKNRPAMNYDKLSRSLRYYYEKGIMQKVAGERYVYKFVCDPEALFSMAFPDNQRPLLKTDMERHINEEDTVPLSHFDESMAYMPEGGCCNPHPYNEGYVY
Procedure, shortened: as §1

ERF = target: T3, ERF (Homo sapiens, UniProt P50548 1-548)
T3 sequence: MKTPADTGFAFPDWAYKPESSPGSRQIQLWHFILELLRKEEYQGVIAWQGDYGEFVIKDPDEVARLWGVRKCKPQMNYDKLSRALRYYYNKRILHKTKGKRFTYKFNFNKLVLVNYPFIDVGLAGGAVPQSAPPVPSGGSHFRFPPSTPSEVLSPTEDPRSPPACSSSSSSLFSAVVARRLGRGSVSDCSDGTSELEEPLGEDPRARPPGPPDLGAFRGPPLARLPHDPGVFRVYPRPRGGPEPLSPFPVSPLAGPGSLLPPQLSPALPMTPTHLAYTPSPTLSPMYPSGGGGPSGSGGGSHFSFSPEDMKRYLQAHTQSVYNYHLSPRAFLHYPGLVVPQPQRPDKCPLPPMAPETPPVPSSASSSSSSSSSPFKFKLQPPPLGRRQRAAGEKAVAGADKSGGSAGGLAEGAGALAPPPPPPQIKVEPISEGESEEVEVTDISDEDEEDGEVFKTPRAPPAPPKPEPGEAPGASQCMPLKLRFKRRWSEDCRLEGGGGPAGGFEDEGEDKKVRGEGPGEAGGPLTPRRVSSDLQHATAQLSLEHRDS
Procedure, shortened: as §1

ETV3L = target: T4, ETV3L (Homo sapiens, UniProt Q6ZN32 1-361)
T4 sequence: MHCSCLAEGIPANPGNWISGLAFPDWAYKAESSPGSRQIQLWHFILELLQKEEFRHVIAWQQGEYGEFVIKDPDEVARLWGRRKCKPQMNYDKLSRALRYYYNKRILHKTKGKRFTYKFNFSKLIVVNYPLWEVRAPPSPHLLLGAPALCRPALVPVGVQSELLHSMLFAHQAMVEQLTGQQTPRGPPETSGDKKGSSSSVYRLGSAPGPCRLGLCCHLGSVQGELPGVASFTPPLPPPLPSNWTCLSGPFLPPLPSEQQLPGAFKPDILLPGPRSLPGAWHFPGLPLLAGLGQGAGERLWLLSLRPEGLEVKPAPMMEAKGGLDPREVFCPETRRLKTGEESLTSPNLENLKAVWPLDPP
Procedure, shortened: as §1

ETS2 = target: T5, ETS2 (Homo sapiens, UniProt P15036 1-469)
T5 sequence: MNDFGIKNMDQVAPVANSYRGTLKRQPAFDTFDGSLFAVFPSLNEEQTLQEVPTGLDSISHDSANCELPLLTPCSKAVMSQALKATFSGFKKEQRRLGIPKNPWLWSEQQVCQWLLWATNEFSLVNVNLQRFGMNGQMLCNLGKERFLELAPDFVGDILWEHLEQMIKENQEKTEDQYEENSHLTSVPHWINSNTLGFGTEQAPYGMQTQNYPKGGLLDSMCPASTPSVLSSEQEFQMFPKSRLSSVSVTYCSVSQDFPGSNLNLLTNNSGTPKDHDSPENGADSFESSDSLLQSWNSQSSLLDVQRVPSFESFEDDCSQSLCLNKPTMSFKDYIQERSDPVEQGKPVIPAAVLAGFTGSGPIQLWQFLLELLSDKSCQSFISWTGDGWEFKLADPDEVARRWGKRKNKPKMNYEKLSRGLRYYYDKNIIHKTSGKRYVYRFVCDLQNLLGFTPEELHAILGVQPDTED
Procedure, shortened: as §1

SPDEF = target: T6, SPDEF (Homo sapiens, UniProt O95238 1-335)
T6 sequence: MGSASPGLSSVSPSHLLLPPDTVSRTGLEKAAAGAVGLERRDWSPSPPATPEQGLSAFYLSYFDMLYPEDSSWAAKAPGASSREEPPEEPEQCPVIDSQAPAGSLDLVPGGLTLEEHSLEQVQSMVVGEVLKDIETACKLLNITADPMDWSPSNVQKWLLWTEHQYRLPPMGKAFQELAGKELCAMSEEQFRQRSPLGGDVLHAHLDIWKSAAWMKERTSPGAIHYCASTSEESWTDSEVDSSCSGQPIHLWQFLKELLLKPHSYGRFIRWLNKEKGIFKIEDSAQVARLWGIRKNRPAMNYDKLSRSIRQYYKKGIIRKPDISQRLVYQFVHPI
Procedure, shortened: as §1

ETV7 = target: T7, ETV7 (Homo sapiens, UniProt Q9Y603 1-341)
T7 sequence: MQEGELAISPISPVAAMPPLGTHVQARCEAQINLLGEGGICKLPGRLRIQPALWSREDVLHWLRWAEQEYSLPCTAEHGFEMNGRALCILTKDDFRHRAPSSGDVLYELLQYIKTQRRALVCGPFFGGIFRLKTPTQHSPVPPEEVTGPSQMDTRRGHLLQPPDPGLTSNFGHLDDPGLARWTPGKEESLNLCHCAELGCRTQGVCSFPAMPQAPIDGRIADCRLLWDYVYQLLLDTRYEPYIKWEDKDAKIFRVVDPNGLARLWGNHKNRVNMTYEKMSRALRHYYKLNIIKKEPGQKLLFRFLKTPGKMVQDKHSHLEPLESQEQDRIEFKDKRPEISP
Procedure, shortened: as §1

ETV3 = target: T8, ETV3 (Homo sapiens, UniProt P41162-2 1-143)
T8 sequence: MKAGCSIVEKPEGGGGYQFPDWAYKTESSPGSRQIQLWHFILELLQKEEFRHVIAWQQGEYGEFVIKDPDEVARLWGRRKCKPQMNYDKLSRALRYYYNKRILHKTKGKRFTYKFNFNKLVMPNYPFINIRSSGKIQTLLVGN
Procedure, shortened: as §1

ETV6 = ETV6 (Homo sapiens, UniProt P41212 1-452)
ETV6, sequence (P41212 whole entry): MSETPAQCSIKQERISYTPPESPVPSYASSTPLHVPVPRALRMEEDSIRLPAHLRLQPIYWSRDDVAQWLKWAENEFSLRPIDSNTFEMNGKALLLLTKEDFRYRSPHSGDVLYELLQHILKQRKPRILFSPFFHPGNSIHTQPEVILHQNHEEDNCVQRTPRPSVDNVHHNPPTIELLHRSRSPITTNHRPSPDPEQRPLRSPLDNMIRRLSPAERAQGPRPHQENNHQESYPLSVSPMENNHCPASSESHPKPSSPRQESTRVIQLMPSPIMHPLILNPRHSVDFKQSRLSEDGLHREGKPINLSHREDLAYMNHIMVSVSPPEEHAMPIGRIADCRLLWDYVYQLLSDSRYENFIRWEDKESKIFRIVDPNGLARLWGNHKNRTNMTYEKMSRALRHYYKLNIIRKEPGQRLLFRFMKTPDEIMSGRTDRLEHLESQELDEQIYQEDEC
Procedure, shortened: as §1

TGATTA
binding signal (ELK4): 1.16 fold enrichment (6-mer frequency, TF over GST control)
binding signal (ELF3): 1.18 fold enrichment (6-mer frequency, TF over GST control)
binding signal (ETV1): 1.09 fold enrichment (6-mer frequency, TF over GST control)
binding signal (ERF): 1.16 fold enrichment (6-mer frequency, TF over GST control)
binding signal (ETV3L): 1.07 fold enrichment (6-mer frequency, TF over GST control)
binding signal (ETS2): 1.03 fold enrichment (6-mer frequency, TF over GST control)
binding signal (SPDEF): 1.01 fold enrichment (6-mer frequency, TF over GST control)
binding signal (ETV7): 1.05 fold enrichment (6-mer frequency, TF over GST control)
binding signal (ETV3): 1.08 fold enrichment (6-mer frequency, TF over GST control)
binding signal (ETV6): 1.06 fold enrichment (6-mer frequency, TF over GST control)
